14 compounds from the supplement of paper PMC6522484 can be followed below.

± gives the standard deviation of the averaged measurements.

Test [1] deals with DLD1. Put plainly: cell viability (CellTiter-Glo) relative to plate median (fraction of plate median); higher = more viable cells. The conditions noted are these: 5 µM; treatment time 24 h; reporter: 7TFP. The method in brief:
(§1)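 Values are well luminescence normalised to the plate median, from either a firefly luciferase or a CellTiterGlo readout on parallel plates. The cells, colorectal cancer lines stably transduced with lentiviral 7TFP or TCF4/Wnt firefly luciferase reporters, were treated with library compounds at a final 5 µM for 24 h. The mean of two independent replicates is listed.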

The next test concerns HCT116. The test is described as above. The following applies: 5 µM; treatment time 24 h; reporter: TCF4/Wnt. Put shortly: as §1
The test system of test [2] is SW480. The test is described as above. The following applies: 5 µM; treatment time 24 h; reporter: 7TFP. The method in brief:
as §1

The subject of test [3] is DLD1. Put plainly: TCF/Wnt firefly luciferase reporter signal relative to plate median (fraction of plate median); higher = higher Wnt reporter signal. The conditions noted are these: 5 µM; treatment time 24 h; reporter: 7TFP. The method in brief:
as §1

Test [4] concerns SW480. The test is described as above. The following applies: 5 µM; treatment time 24 h; reporter: 7TFP. The method in brief: as §1

As to `CCOc1ccc(C(=O)c2ccc(O)c(O)c2O)cc1`, the cell viability stood at 0.928 ± 0.13 in the test on DLD1 [1], 0.97 ± 0.18 with HCT116 and 1 ± 0.052 in the test with SW480 [2]. The figures for the “TCF/Wnt firefly luciferase reporter signal” value in the test on DLD1 [3] and with SW480 [4] were 0.964 ± 0.093 and 1.1 ± 0.071, respectively.
Take `CN[C@H]1CC[C@@H](c2ccc(Cl)c(Cl)c2)c2ccccc21`: the results for the cell viability in the test with DLD1 [1], in the test with HCT116 and with SW480 [2] were 0.713 ± 0.26, 0.386 ± 0.052 and 0.934 ± 0.22, respectively. Moreover, the “TCF/Wnt firefly luciferase reporter signal” value in the test on DLD1 [3] was found to be 0.796 ± 0.23; with SW480 [4] it was 0.675 ± 0.15.
The corresponding values for `N[C@@H](Cc1c[nH]c2ccccc12)C(=O)O` are 1.07 ± 0.078, 1.07 ± 0.014, 1.03 ± 0.014, 1.21 ± 0.028 and 1.1 ± 0.05.
For the compound `CC(=O)CCCCn1c(=O)c2c(ncn2C)n(C)c1=O`, the cell viability is 0.93 ± 0.015 in the test with DLD1 [1], 0.911 ± 0.054 with HCT116 and 0.94 ± 0.051 in the test on SW480 [2]. Further, the entries for the “TCF/Wnt firefly luciferase reporter signal” value with DLD1 [3] and in the test on SW480 [4] were 1.15 ± 0.085 and 1.03 ± 0.014, respectively.
The corresponding values for `C[C@]1(OC(=O)/C=C/c2ccccc2)C[C@@H](O)[C@]2(O)C=CO[C@@H](O[C@@H]3O[C@H](CO)[C@@H](O)[C@H](O)[C@H]3O)[C@@H]21` are 1.035 ± 0.0071, 1.02 ± 0.11, 1.06 ± 0.05, 1.12 ± 0.028 and 1.03 ± 0.05.
The matching figures for `COC(=O)[C@H]1[C@H]2C[C@@H]3c4[nH]c5cc(OC)ccc5c4CCN3C[C@H]2C[C@@H](OC(=O)c2cc(OC)c(OC)c(OC)c2)[C@@H]1OC`: 0.932 ± 0.065, 1.02 ± 0.07, 0.972 ± 0.054, 0.974 ± 0.093 and 1.01 ± 0.018.
`COC(=O)CC[C@@H](C)[C@H]1CC[C@H]2[C@@H]3[C@H](O)C[C@@H]4C[C@H](O)CC[C@]4(C)[C@H]3C[C@H](O)[C@]12C`: the cell viability in the test on DLD1 [1] turned out to be 0.98 ± 0.0099; in the test on HCT116, 1.06; with SW480 [2], 1.005 ± 0.0071. For the same compound, the “TCF/Wnt firefly luciferase reporter signal” value is 1.21 ± 0.014 in the test on DLD1 [3] and 1.09 ± 0.092 in the test with SW480 [4].
The matching figures for `C[C@@H]1C(=O)O[C@H]2C[C@@]34[C@H]5C[C@@H](C(C)(C)C)[C@]36[C@@H](OC(=O)[C@@H]6O)O[C@@]4(C(=O)O5)[C@]21O`: 1.07 ± 0.021, 1.11 ± 0.064, 0.99 ± 0.015, 1.15 ± 0.021 and 1.03 ± 0.11.
The matching figures for `CN(CCOc1ccc(CC2SC(=O)NC2=O)cc1)c1ccccn1` (stereo not given): 0.935 ± 0.03, 0.894 ± 0.044, 0.949 ± 0.04, 0.899 ± 0.09 and 0.906 ± 0.15.
The matching figures for `CC(N)CCCC(C)(C)O` (stereo not given): 1.01 ± 0.092, 0.955 ± 0.078, 0.933 ± 0.022, 1.03 ± 0.021 and 1.04 ± 0.035.
For `CC(=O)OCC(=O)[C@@]1(O)CC[C@H]2[C@@H]3CC[C@@H]4C[C@H](O)CC[C@]4(C)[C@H]3C(=O)C[C@@]21C`, the results for the cell viability with DLD1 [1], with HCT116 and in the test with SW480 [2] were 0.905 ± 0.11, 1 ± 0.071 and 0.939 ± 0.011, respectively. The “TCF/Wnt firefly luciferase reporter signal” value with DLD1 [3] is 0.968 ± 0.036; with SW480 [4] it was 0.885 ± 0.019.
For `N[C@@H](Cc1cc(I)c(Oc2ccc(O)c(I)c2)c(I)c1)C(=O)O` [LIOTHYRONINE (L- isomer) SODIUM], the cell viability in the test on DLD1 [1] was 0.994 ± 0.093; in the test with HCT116 it was 1.04 ± 0.091; in the test on SW480 [2], 1.11 ± 0.064. For the same compound, the results for the “TCF/Wnt firefly luciferase reporter signal” value in the test with DLD1 [3] and in the test with SW480 [4] were 1.14 ± 0.17 and 1.055 ± 0.0071, respectively.
With `CNCCCN1c2ccccc2CCc2ccccc21`, the cell viability in the test with DLD1 [1] was found to be 0.994 ± 0.023; in the test on HCT116, 0.933 ± 0.013; in the test with SW480 [2], 0.909 ± 0.041. The figures for the “TCF/Wnt firefly luciferase reporter signal” value with DLD1 [3] and with SW480 [4] were 0.868 ± 0.035 and 0.934 ± 0.045, respectively.
The corresponding values for `O=C(/C=C/c1ccc(O)cc1)c1ccc(O)cc1O` are 0.97 ± 0.012, 1.03 ± 0.08, 0.968 ± 0.0099, 1 ± 0.15 and 0.862 ± 0.076.
